Data reported in PubChem BioAssay.
Where “and” joins values, the source holds several entries; their conditions need not be identical. Equal values may be shown once. Calls of active or inactive are those of the source. Unless noted, the rule behind the calls is not given here.

Experiments:
[1] = Wnt pathway potentiators raising nuclear beta-catenin – imaging, WNT3A-conditioned medium, mouse C2C12, NPC library, primary screen (AID 1117326; in the data active = nuclear beta-catenin stimulation mostly above about 4.2%, no sharp cut-off; inactive = mostly below about 10%); settings: stronger effect = higher value
[2] = growth inhibition of GSK3B-pretreated HCT116 cells – cell-based, CellTiter-Glo, 0.2 to 20 µM (AID 1117336;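 active = compounds lowering colon cancer cell viability after pretreatment blocking the GSK3B kinase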); settings: HCT116 viability after GSK3B inhibitor, at 20 µM, stronger effect = higher value
[3] = HCT116 colon cancer cell growth inhibition, primary screen, CellTiter-Glo luminescence, NPC library (AID 1117342;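 active = compounds that lower survival of HCT116 colon cancer cells in the luminescence readout, no numeric limit stated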); settings: at 20 µM (top of the series)
[4] = reduced SW480 viability measured with CellTiter-Glo, NPC library, primary (AID 1117343;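 active = compounds that lower viability of the colon cancer cells in the luminescence readout, with no numeric limit stated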); settings: CellTiter-Glo luminescence; at 20 µM (top of the series) unless noted
[5] = NPC library primary testing for decreased DLD-1 cell viability via CellTiter-Glo (AID 1117346;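 active = compounds that lower survival of DLD-1 colon cancer cells in the luminescence readout, no cutoff given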); settings: DLD-1 viability, CellTiter-Glo luminescence; at 20 µM (top of the series)
[6] = target: 6-phosphogluconate dehydrogenase, decarboxylating (Homo sapiens) (UniProt P52209); assay: inhibition of human phosphogluconate dehydrogenase – biochemical, recombinant enzyme, NADPH absorbance, primary screen (AID 1159550;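 active = at least 20% inhibition of 6-phosphogluconate dehydrogenase activity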); settings: recombinant 6PGD, NADPH absorbance 341 nm; at 10 µM; stronger effect = higher value
Chain of 6-phosphogluconate dehydrogenase, decarboxylating (Homo sapiens) (P52209 whole entry, looked up): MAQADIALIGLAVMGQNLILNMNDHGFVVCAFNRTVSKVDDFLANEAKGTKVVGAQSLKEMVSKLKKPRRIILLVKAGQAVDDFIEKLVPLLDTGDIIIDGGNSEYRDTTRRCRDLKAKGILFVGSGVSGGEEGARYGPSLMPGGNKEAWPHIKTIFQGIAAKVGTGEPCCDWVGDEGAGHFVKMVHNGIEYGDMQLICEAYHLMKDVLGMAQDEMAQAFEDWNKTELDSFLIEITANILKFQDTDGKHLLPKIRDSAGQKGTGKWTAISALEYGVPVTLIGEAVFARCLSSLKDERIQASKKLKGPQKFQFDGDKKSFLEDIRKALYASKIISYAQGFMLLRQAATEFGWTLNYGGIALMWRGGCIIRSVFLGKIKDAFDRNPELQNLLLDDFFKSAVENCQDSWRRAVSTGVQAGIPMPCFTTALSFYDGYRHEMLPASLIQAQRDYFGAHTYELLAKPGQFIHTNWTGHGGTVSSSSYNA

[7] = EMT-state selective cytotoxicity in co-culture – imaging, PC-3E GFP, TEM4-18 mCherry, primary screen (AID 1345086;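 active = compounds killing one labelled cell type while sparing the other, by normalised counts and ratio limits, not self-fluorescent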;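 for all read-outs here: cells exposed to compound for 72 h before imaging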;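 for red/green cell ratio (normalised): normalised mesenchymal count divided by normalised epithelial count so high means epithelial killing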); settings: PC-3E GFP / TEM4-18 mCherry co-culture, imaging cell counts, at 1 µM; for red/green cell ratio (normalised): actives lie on both sides, counts scaled to control wells, 1 = unselective
[8] = target: NAD(+) hydrolase SARM1 (Homo sapiens) (UniProt Q6SZW1); assay: blocking NAD cleavage by SARM1 SAM-TIR – cell lysate, NAD-Glo luminescence (AID 1508614;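 active = compound whose remaining NAD level is above about 45 nM, limit read from the data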;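 note: higher remaining NAD means stronger inhibition of SARM1 NADase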); settings: SAM-TIR HEK293T lysate NADase, at 1 µM, stronger effect = higher value
Chain of NAD(+) hydrolase SARM1 (Homo sapiens) (Q6SZW1 whole entry, looked up): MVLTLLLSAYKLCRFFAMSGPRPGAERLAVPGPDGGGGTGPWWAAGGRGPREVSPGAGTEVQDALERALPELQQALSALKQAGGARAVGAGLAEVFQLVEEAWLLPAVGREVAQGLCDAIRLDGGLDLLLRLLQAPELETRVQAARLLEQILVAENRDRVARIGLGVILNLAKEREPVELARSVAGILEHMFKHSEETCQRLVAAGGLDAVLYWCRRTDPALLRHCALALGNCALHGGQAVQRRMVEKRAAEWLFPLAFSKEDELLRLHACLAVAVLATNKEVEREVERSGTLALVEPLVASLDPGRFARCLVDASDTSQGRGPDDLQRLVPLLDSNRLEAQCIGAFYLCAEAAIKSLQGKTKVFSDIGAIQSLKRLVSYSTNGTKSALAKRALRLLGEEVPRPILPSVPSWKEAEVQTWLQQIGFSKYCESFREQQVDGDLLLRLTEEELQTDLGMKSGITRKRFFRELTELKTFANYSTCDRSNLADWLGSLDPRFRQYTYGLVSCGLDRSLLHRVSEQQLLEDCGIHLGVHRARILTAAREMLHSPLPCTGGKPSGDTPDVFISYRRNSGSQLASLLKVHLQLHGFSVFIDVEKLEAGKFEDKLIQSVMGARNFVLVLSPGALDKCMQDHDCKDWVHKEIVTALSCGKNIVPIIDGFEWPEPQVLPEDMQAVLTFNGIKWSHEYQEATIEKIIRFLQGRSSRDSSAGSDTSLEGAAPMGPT

[9] = compounds altering viability of human ES cells (AID 493140); settings: human embryonic stem cell survival screen; stronger effect = higher value;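 note: cells exposed to compounds for four days before counting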
[10] = modulation of C. elegans fzo-1 (AID 1259413);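 note: fzo-1 mutant C. elegans worms in liquid wells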; settings: C. elegans fzo-1 modulator screen, mean read-out; stronger effect = higher value
[11] = MELAS cybrid and Rieske KO viability enhancers – cell-based, MELAS cybrids, Rieske KO mouse fibroblasts, CellTiter-Glo, primary screen (AID 1508586;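 active = mean z-score across replicates of 1.96 or higher in either the MELAS or the Rieske mutant cell line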;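 note: z relative to plate mean and SD of compound and empty wells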); settings: low glucose
[12] = target: Mitogen-activated protein kinase 7 (Homo sapiens) (UniProt Q13164); assay: Gal4-ERK5 driven luciferase induction – cell-based, HTS, primary screen (AID 1508626;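 active = luciferase signal above three times the same-plate solvent-only control wells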;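 note: luciferase driven by Gal4-ERK5 fusion binding five Gal4 sites before minimal TATA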); settings: HeLa Gal4-ERK5 transactivation, 18 h, at 5 µM, stronger effect = higher value
Chain of Mitogen-activated protein kinase 7 (Homo sapiens) (Q13164 whole entry, looked up, the tested form may be a part): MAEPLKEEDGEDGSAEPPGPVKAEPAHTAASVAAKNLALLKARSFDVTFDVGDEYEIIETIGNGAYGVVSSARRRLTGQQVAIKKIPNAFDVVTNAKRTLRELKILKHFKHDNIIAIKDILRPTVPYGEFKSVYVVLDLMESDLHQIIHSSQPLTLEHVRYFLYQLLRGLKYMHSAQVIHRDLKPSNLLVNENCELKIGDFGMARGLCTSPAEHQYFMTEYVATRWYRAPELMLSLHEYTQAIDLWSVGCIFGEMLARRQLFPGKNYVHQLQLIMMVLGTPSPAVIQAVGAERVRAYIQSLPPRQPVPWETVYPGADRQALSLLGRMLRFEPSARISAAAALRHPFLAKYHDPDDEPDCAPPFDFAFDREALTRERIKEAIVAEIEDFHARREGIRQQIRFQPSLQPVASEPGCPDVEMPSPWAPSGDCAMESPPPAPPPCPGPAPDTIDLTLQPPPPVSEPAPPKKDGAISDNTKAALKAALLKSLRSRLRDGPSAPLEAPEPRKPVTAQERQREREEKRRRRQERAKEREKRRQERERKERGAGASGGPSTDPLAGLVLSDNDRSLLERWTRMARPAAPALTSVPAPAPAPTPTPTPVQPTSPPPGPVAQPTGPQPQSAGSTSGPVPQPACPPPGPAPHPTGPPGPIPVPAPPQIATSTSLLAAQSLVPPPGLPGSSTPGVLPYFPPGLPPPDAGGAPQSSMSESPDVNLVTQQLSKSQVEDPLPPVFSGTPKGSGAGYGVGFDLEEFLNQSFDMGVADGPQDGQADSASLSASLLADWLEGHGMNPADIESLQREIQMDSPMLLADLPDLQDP

[13] = galactose survival enhancers in mitochondrial complex I cybrids – cell-based, galactose medium, ATP luminescence, primary screen (AID 1645843;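 active = z-score of at least 1.8 in each of two replicates, scored against plate mean and spread of sample wells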;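 note: positive z means more ATP and so rescue of galactose-driven cybrid death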); settings: complex I mutant cybrid cells, 72 h, stronger effect = higher value
[14] = P. berghei load reduction in hepatocytes – cell-based, HepG2, luciferase luminescence, HepG2 viability, primary screen (AID 624349; in the data active = parasite load remaining mostly below about 12%, no sharp cut-off; inactive = mostly above about 10%;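 note: 100% = mean of DMSO negative control wells on the same plate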); settings: P. berghei liver stage in HepG2, luciferase luminescence, concentration not given here; parasite load remaining: stronger effect = lower value; viability: measured here: HepG2 viability without parasites
[15] = viability loss with induced miR-34 in A549 – imaging, A549 dox-inducible miR-34, nuclei and caspase counts, primary screen (AID 1347080;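 active = compounds whose cell count with miR-34 switched on is under 0.7 times the count with it off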); settings: A549 miR-34 inducible, Hoechst nuclei count, 48 h
[16] = stimulators of insulin release from INS-1E, primary screen, cell-based, 5 mM glucose, NPC library (AID 1117329;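 active = compound raises insulin release from rat beta cells at 5 mM glucose, no numeric limit stated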); settings: rat INS-1E insulin secretion, at 10 µM, stronger effect = higher value
[17] = inhibition of endothelial tube formation, primary screen, imaging, VEGF stimulated, CD31 staining, tube area, NPC library (AID 1117340;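 active = compound that reduces growth-factor-driven endothelial tube area in a mixed cell culture, no cutoff stated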); settings: VEGF-stimulated ADSC/ECFC co-culture, at 10 µM, stronger effect = higher value
[18] = GLP1 release stimulators, primary, NCI-H716, NPC library (AID 1117341;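 active = compound raises GLP1 secretion from the human gut endocrine cells, with no numeric limit stated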); settings: NCI-H716 cells, at 10 µM, stronger effect = higher value
[19] = growth inhibition, single agents and combos, ICB984, cell-based, cisplatin or BGB combos, synergistic combos for chromothripsis tumors (AID 1671451); settings: ICB984 medulloblastoma cells, drug combinations, stronger effect = higher value;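 note: cells exposed for 96 hours before readout; 0% = vehicle DMSO and 100% = killing by high DMSO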
[20] = measured here: epithelial PC-3E GFP cell survival
[21] = measured here: mesenchymal TEM4-18 mCherry cell survival
[22] = MELAS cybrid survival, CellTiter-Glo 48 h, stronger effect = higher value
[23] = Rieske KO mouse fibroblast survival, CellTiter-Glo 72 h
[24] = stronger effect = lower value, cell number ratio, induced over uninduced
[25] = measured here: relative caspase fold change +Dox/-Dox
[26] = measured here: total cells with miR-34 induction, stronger effect = lower value
[27] = measured here: total cells without miR-34 induction

## CC12CCC(CC1)C(C)(C)O2
[1]; at 10 µM
  nuclear beta-catenin stimulation: 1.8% (inactive)
[1]; stimulation, at 2 µM
  nuclear beta-catenin stimulation: 17.2%
[2]
  viability decrease: 4.1% (inactive)
[3]
  inhibition of viability: 7.2% (inactive)
[4]
  viability decrease (inhibition): 5% (inactive)
[5]
  viability decrease (inhibition): 4.4% (inactive)
[6]
  inhibition: -15.6% (inactive)
[7]
  red/green cell ratio (normalised): 0.83 (inactive)
[7]; [20]
  normalised cell number: 1.13
[7]; [21]
  normalised cell number: 0.94
[8]
  remaining NAD: 10 nM (inactive)

## CC(C)OC(=O)C(C)(C)Oc1ccc(C(=O)c2ccc(Cl)cc2)cc1
[9]
  survival: 16.9 (inactive)
[1]; at 10 µM
  nuclear beta-catenin stimulation: 1.9% (inactive)
[1]; stimulation, at 2 µM
  nuclear beta-catenin stimulation: 6.9%
[2]
  viability decrease: 81.1% (active)
[3]
  inhibition of viability: 81.4% (active)
[4]
  viability decrease (inhibition): 75.1% (active)
[5]
  viability decrease (inhibition): 57.5% (active)
[6]
  inhibition: 13.2% (inactive)
[10]
  mean signal: 232 (inactive)
[7]
  red/green cell ratio (normalised): 1.01 (inactive)
[7]; [20]
  normalised cell number: 1
[7]; [21]
  normalised cell number: 1
[11]; [22]
  z-score: 0.204 (inactive) and 1.22 (inactive) and 0.396 (inactive)
[11]; [23]
  z-score: 0.718 and 0.00922 and -0.202
[8]
  remaining NAD: 10 nM (inactive)
[12]
  luciferase signal: 56 AU (inactive)
[13]
  z-score: -1 (inactive) and -1.21 (inactive) and -1.85 (inactive)

## COCCCOc1ccnc(CS(=O)c2nc3ccccc3[nH]2)c1C (stereo not given)
[14]
  parasite load remaining: 32% (inactive) and 56.4% (inactive)
  viability: 108% and 71%
[1]; at 10 µM
  nuclear beta-catenin stimulation: 0% (inactive)
[1]; stimulation, at 2 µM
  nuclear beta-catenin stimulation: 9.8%
[2]
  viability decrease: 32.7% (inactive)
[3]
  inhibition of viability: 20.2% (inactive)
[4]
  viability decrease (inhibition): 4.6% (inactive)
[5]
  viability decrease (inhibition): -10.8% (inactive)
[10]
  mean signal: 232 (inactive)
[7]
  red/green cell ratio (normalised): 0.79 (inactive)
[7]; [20]
  normalised cell number: 1.16
[7]; [21]
  normalised cell number: 0.91
[15]; [24]
  fold change: 0.932 (inactive) and 0.863 (inactive)
[15]; [25]
  fold change: 1.16 and 3.79
[15]; [26]
  cell count: 9170 and 10700
[15]; [27]
  cell count: 9840 and 12400
[8]
  remaining NAD: 10 nM (inactive)
[12]
  luciferase signal: 200 AU (inactive)
[13]
  z-score: -0.225 (inactive)

## CN/C(=C\[N+](=O)[O-])NCCSCc1ccc(CN(C)C)o1
[9]
  survival: 19.6 (inactive)
[16]
  insulin secretion stimulation: -1% (inactive)
[2]
  viability decrease: -7.5% (inactive)
[17]
  tube area decrease: 7% (inactive)
[18]
  GLP1 secretion stimulation: -1.4% (inactive)
[3]
  inhibition of viability: 2.23% (inactive)
[4]
  viability decrease (inhibition): -25.8% (inactive)
[5]
  viability decrease (inhibition): -22.7% (inactive)
[6]
  inhibition: -3.38% (inactive)
[10]
  mean signal: 267 (inactive)
[7]
  red/green cell ratio (normalised): 1.01 (inactive)
[7]; [20]
  normalised cell number: 1.03
[7]; [21]
  normalised cell number: 1.04
[15]; [24]
  fold change: 0.934 (inactive) and 0.989 (inactive) and 0.926 (inactive)
[15]; [25]
  fold change: 0.757 and 2.23 and 4.08
[15]; [26]
  cell count: 10600 and 10300 and 12000
[15]; [27]
  cell count: 11300 and 10400 and 13000
[8]
  remaining NAD: 10 nM (inactive)
[12]
  luciferase signal: 28 AU (inactive)
[13]
  z-score: 0.37 (inactive) and -0.285 (inactive)

## CCn1cc(C(=O)O)c(=O)c2ccc(C)nc21
[9]
  survival: 18 (inactive)
[16]
  insulin secretion stimulation: -1.7% (inactive)
[2]
  viability decrease: 10.1% (inactive)
[17]
  tube area decrease: 2% (inactive)
[18]
  GLP1 secretion stimulation: 3.3% (inactive)
[3]
  inhibition of viability: 10.9% (inactive)
[4]
  viability decrease (inhibition): 30.9% (inactive)
[5]
  viability decrease (inhibition): -0.43% (inactive)
[6]
  inhibition: -7.36% (inactive)
[10]
  mean signal: 268 (inactive)
[7]
  red/green cell ratio (normalised): 0.88 (inactive)
[7]; [20]
  normalised cell number: 1.09
[7]; [21]
  normalised cell number: 0.97
[8]
  remaining NAD: 10 nM (inactive)
[12]
  luciferase signal: 44 AU (inactive)
[19]; BGB IC20 combo, at 0.005 µM
  inhibition: 7.03% and -21.5%
[19]; BGB IC40 combo, at 0.005 µM
  inhibition: -26.9% and -29.6%
[19]; BGB IC40 combo, at 0.05 µM
  inhibition: -0.123% and -9.89%
[19]; at 0.5 µM
  inhibition: -22.6% (inactive) and -21.9% (inactive)
[19]; cisplatin combo, at 0.05 µM
  inhibition: -0.123% and -9.89%
[19]; cisplatin combo, at 0.5 µM
  inhibition: -52.2% and -39.7%
[19]; cisplatin combo, at 5 µM
  inhibition: -11.7% and -29.5%
[19]; measured here: 5 uM single agent, at 5 µM
  inhibition: -3.29% and -15.7%

## C[C@@H](C1=C(CCN(C)C)Cc2ccccc21)c1ccccn1
[1]; at 10 µM
  nuclear beta-catenin stimulation: -0.2% (inactive)
[1]; stimulation, at 2 µM
  nuclear beta-catenin stimulation: 8.1%
[2]
  viability decrease: 37.5% (inactive)
[3]
  inhibition of viability: -11.9% (inactive)
[4]
  viability decrease (inhibition): 63.6% (active)
[5]
  viability decrease (inhibition): -48.2% (inactive)
[15]; [24]
  fold change: 0.916 (inactive)
[15]; [25]
  fold change: 0.633
[15]; [26]
  cell count: 7800
[15]; [27]
  cell count: 8520
[13]
  z-score: -0.445 (inactive)

## COc1c2occc2cc2ccc(=O)oc12
[9]
  survival: 5.42 (inactive)
[16]
  insulin secretion stimulation: 1.9% (inactive)
[2]
  viability decrease: -33.7% (inactive)
[17]
  tube area decrease: 3.8% (inactive)
[18]
  GLP1 secretion stimulation: 2% (inactive)
[3]
  inhibition of viability: 8.3% (inactive)
[4]
  viability decrease (inhibition): 26.9% (inactive)
[5]
  viability decrease (inhibition): 8.4% (inactive)
[6]
  inhibition: 3.81% (inactive)
[10]
  mean signal: 248 (inactive)
[7]
  red/green cell ratio (normalised): 1.15 (inactive)
[7]; [20]
  normalised cell number: 0.84
[7]; [21]
  normalised cell number: 0.96
[11]; [22]
  z-score: -0.203 (inactive)
[11]; [23]
  z-score: -0.0388
[8]
  remaining NAD: 10 nM (inactive)
[12]
  luciferase signal: 24 AU (inactive)
[13]
  z-score: 0.975 (inactive)

## CCN(CC)CCOc1ccc(Cc2ccccc2)cc1
[1]; at 10 µM
  nuclear beta-catenin stimulation: 2.1% (inactive)
[1]; stimulation, at 2 µM
  nuclear beta-catenin stimulation: 14.6%
[2]
  viability decrease: 67.3% (active)
[3]
  inhibition of viability: 67.4% (active)
[4]
  viability decrease (inhibition): 83.4% (active)
[5]
  viability decrease (inhibition): 55.9% (active)
[15]; [24]
  fold change: 0.97 (inactive)
[15]; [25]
  fold change: 0.737
[15]; [26]
  cell count: 8340
[15]; [27]
  cell count: 8600
[13]
  z-score: -0.96 (inactive)

## CN1CCN(C2=Nc3cc(Cl)ccc3Nc3ccccc32)CC1
[9]
  survival: 15.2 (inactive)
[16]
  insulin secretion stimulation: 3.6% (inactive)
[2]
  viability decrease: 17.2% (inactive)
[17]
  tube area decrease: -0.2% (inactive)
[18]
  GLP1 secretion stimulation: 7.2% (inactive)
[3]
  inhibition of viability: 63% (active)
[4]
  viability decrease (inhibition): 66.6% (active)
[5]
  viability decrease (inhibition): 14.1% (inactive)
[6]
  inhibition: -3.75% (inactive)
[10]
  mean signal: 262 (inactive)
[7]
  red/green cell ratio (normalised): 1.04 (inactive)
[7]; [20]
  normalised cell number: 1.09
[7]; [21]
  normalised cell number: 1.14
[11]; [22]
  z-score: -1.17 (inactive) and -0.401 (inactive) and 0.405 (inactive)
[11]; [23]
  z-score: 0.276 and 0.587
[8]
  remaining NAD: 10 nM (inactive)
[12]
  luciferase signal: 24 AU (inactive)

## COc1ccc2cc([C@H](C)C(=O)O)ccc2c1
[9]
  survival: 2.08 (inactive)
[16]
  insulin secretion stimulation: -0.7% (inactive)
[2]
  viability decrease: -21% (inactive)
[17]
  tube area decrease: 16.3% (inactive)
[18]
  GLP1 secretion stimulation: -1.7% (inactive)
[3]
  inhibition of viability: -1.1% (inactive)
[4]
  viability decrease (inhibition): 30.2% (inactive)
[5]
  viability decrease (inhibition): -14.8% (inactive)
[6]
  inhibition: -2.26% (inactive)
[10]
  mean signal: 264 (inactive)
[7]
  red/green cell ratio (normalised): 1.07 (inactive)
[7]; [20]
  normalised cell number: 1.19
[7]; [21]
  normalised cell number: 1.27
[11]; [22]
  z-score: 0.168 (inactive)
[11]; [23]
  z-score: -0.681
[8]
  remaining NAD: 10 nM (inactive)
[12]
  luciferase signal: 36 AU (inactive)
[13]
  z-score: 0.36 (inactive) and 0.18 (inactive) and 0.675 (inactive)
